# In all, about 5,500 compounds went through this assay and about 2,000 (36%) were called active. Not shown: some 18% with an inconclusive outcome. This is one part of the list. A number with no mark means an inactive call. No stated cut-off is given here; in the data, active means normalized growth mostly below about 0.91 (no sharp cut-off); inconclusive means no clear call, values can overlap the other calls; inactive means mostly above about 0.92.
# Assay: chemical genetic growth profiling, strain panel (AID 1159580);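 further: tested at 20 µM; growth read once vehicle control cultures reached saturation at 30 °C; 1 = growth at the plate median or of vehicle wells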
# Settings: growth OD
smiles,measurement,setting,value
CC[C@@H](C(=O)O)[C@@H]1O[C@@H]([C@@H](C)[C@H](O)[C@H](C)C(=O)[C@H](CC)[C@H]2O[C@]3(C=C[C@@H](O)[C@]4(CC[C@@](C)(C5CC[C@](O)(CC)[C@H](C)O5)O4)O3)[C@H](C)C[C@@H]2C)[C@@H](C)C[C@H]1C (stereo partly specified),normalized growth,"S. cerevisiae deletion strains, locus YAL013W, strain DEP1, stronger effect = lower value",0.858 (active)
same,normalized growth,"S. cerevisiae deletion strains, locus YBR021W, strain FUR4, stronger effect = lower value",0.168 (active)
same,normalized growth,"S. cerevisiae deletion strains, locus YBR229C, strain ROT2, stronger effect = lower value",0.405 (active)
same,normalized growth,"S. cerevisiae deletion strains, locus YCL029C, strain bik1, stronger effect = lower value",0.559 (active)
same,normalized growth,"S. cerevisiae deletion strains, locus YDL035C, strain GPR1, stronger effect = lower value",0.478 (active)
same,normalized growth,"S. cerevisiae deletion strains, locus YDL074C, strain BRE1, stronger effect = lower value",0.412 (active)
same,normalized growth,"S. cerevisiae deletion strains, locus YDL101C, strain DUN1, stronger effect = lower value",0.214 (active)
same,normalized growth,"S. cerevisiae deletion strains, locus YDL134C, strain PPH21, stronger effect = lower value",0.313 (active)
same,normalized growth,"S. cerevisiae deletion strains, locus YDL185W, strain tfp1, stronger effect = lower value",0.993
same,normalized growth,"S. cerevisiae deletion strains, locus YDL192W, strain arf1, stronger effect = lower value",0.0725 (active)
same,normalized growth,"S. cerevisiae deletion strains, locus YDR101C, strain arx1, stronger effect = lower value",0.569 (active)
same,normalized growth,"S. cerevisiae deletion strains, locus YDR150W, strain NUM1, stronger effect = lower value",0.426 (active)
same,normalized growth,"S. cerevisiae deletion strains, locus YDR162C, strain NBP2, stronger effect = lower value",0.0697 (active)
same,normalized growth,"S. cerevisiae deletion strains, locus YDR318W, strain mcm21, stronger effect = lower value",0.224 (active)
same,normalized growth,"S. cerevisiae deletion strains, locus YDR388W, stronger effect = lower value",0.117 (active)
same,normalized growth,"S. cerevisiae deletion strains, locus YDR502C, strain sam2, stronger effect = lower value",0.317 (active)
same,normalized growth,"S. cerevisiae deletion strains, locus YEL061C, strain CIN8, stronger effect = lower value",0.724 (active)
same,normalized growth,"S. cerevisiae deletion strains, locus YER110C, stronger effect = lower value",0.861 (active)
same,normalized growth,"S. cerevisiae deletion strains, locus YER155C, strain BEM2, stronger effect = lower value",0.796 (active)
same,normalized growth,"S. cerevisiae deletion strains, locus YER167W, strain BCK2, stronger effect = lower value",0.294 (active)
same,normalized growth,"S. cerevisiae deletion strains, locus YGL078C, strain dbp3, stronger effect = lower value",0.378 (active)
same,normalized growth,"S. cerevisiae deletion strains, locus YGL086W, strain mad1, stronger effect = lower value",0.331 (active)
same,normalized growth,"S. cerevisiae deletion strains, locus YGL248W, strain PDE1, stronger effect = lower value",0.282 (active)
same,normalized growth,"S. cerevisiae deletion strains, locus YGR078C, strain PAC10, stronger effect = lower value",0.621 (active)
same,normalized growth,"S. cerevisiae deletion strains, locus YGR135W, strain pre9, stronger effect = lower value",0.781 (active)
same,normalized growth,"S. cerevisiae deletion strains, locus YGR229C, strain SMI1, stronger effect = lower value",0.15 (active)
same,normalized growth,"S. cerevisiae deletion strains, locus YGR252W, strain gcn5, stronger effect = lower value",0.312 (active)
same,normalized growth,"S. cerevisiae deletion strains, locus YHR030C, strain SLT2, stronger effect = lower value",0.142 (active)
same,normalized growth,"S. cerevisiae deletion strains, locus YHR079C, strain IRE1 (second series), stronger effect = lower value",0.39 (active)
same,normalized growth,"S. cerevisiae deletion strains, locus YHR094C, strain hxt1, stronger effect = lower value",0.278 (active)
same,normalized growth,"S. cerevisiae deletion strains, locus YHR129C, strain ARP1, stronger effect = lower value",0.209 (active)
same,normalized growth,"S. cerevisiae deletion strains, locus YHR200W, strain rpn10, stronger effect = lower value",0.691 (active)
same,normalized growth,"S. cerevisiae deletion strains, locus YIL066C, strain RNR3, stronger effect = lower value",0.385 (active)
same,normalized growth,"S. cerevisiae deletion strains, locus YIL073C, strain SPO22, stronger effect = lower value",0.127 (active)
same,normalized growth,"S. cerevisiae deletion strains, locus YIL125W, strain kgd1, stronger effect = lower value",0.12 (active)
same,normalized growth,"S. cerevisiae deletion strains, locus YIR030C, strain dcg1, stronger effect = lower value",0.461 (active)
same,normalized growth,"S. cerevisiae deletion strains, locus YJL095W, strain BCK1, stronger effect = lower value",0.232 (active)
same,normalized growth,"S. cerevisiae deletion strains, locus YJL134W, strain LCB3, stronger effect = lower value",0.244 (active)
same,normalized growth,"S. cerevisiae deletion strains, locus YJL168C, strain set2, stronger effect = lower value",0.448 (active)
same,normalized growth,"S. cerevisiae deletion strains, locus YJL187C, strain SWE1 (second series), stronger effect = lower value",0.287 (active)
same,normalized growth,"S. cerevisiae deletion strains, locus YJR043C, strain POL32, stronger effect = lower value",0.552 (active)
same,normalized growth,"S. cerevisiae deletion strains, locus YJR075W, strain HOC1, stronger effect = lower value",0.6 (active)
same,normalized growth,"S. cerevisiae deletion strains, locus YKL009W, strain mrt4, stronger effect = lower value",0.874 (active)
same,normalized growth,"S. cerevisiae deletion strains, locus YKL068W, stronger effect = lower value",0.257 (active)
same,normalized growth,"S. cerevisiae deletion strains, locus YKL085W, strain MDH1 (second series), stronger effect = lower value",0.164 (active)
same,normalized growth,"S. cerevisiae deletion strains, locus YKL085W, strain MDH1, stronger effect = lower value",0.164 (active)
same,normalized growth,"S. cerevisiae deletion strains, locus YKL190W, strain CNB1, stronger effect = lower value",0.295 (active)
same,normalized growth,"S. cerevisiae deletion strains, locus YKR001C, strain vps1, stronger effect = lower value",0.0696 (active)
same,normalized growth,"S. cerevisiae deletion strains, locus YLR039C, strain RIC1, stronger effect = lower value",0.115 (active)
same,normalized growth,"S. cerevisiae deletion strains, locus YLR058C, strain SHM2, stronger effect = lower value",0.432 (active)
same,normalized growth,"S. cerevisiae deletion strains, locus YLR102C, strain apc9, stronger effect = lower value",0.431 (active)
same,normalized growth,"S. cerevisiae deletion strains, locus YLR262C, strain YPT6, stronger effect = lower value",0.125 (active)
same,normalized growth,"S. cerevisiae deletion strains, locus YLR268W, strain sec22, stronger effect = lower value",0.291 (active)
same,normalized growth,"S. cerevisiae deletion strains, locus YLR330W, strain CHS5, stronger effect = lower value",0.237 (active)
same,normalized growth,"S. cerevisiae deletion strains, locus YLR342W, strain FKS1 (second series), stronger effect = lower value",0.2 (active)
same,normalized growth,"S. cerevisiae deletion strains, locus YLR371W, strain rom2, stronger effect = lower value",0.147 (active)
same,normalized growth,"S. cerevisiae deletion strains, locus YLR418C, strain cdc73, stronger effect = lower value",0.162 (active)
same,normalized growth,"S. cerevisiae deletion strains, locus YML016C, strain PPZ1, stronger effect = lower value",0.402 (active)
same,normalized growth,"S. cerevisiae deletion strains, locus YML032C, strain rad52, stronger effect = lower value",0.586 (active)
same,normalized growth,"S. cerevisiae deletion strains, locus YML124C, strain tub3, stronger effect = lower value",0.385 (active)
same,normalized growth,"S. cerevisiae deletion strains, locus YMR078C, strain ctf18, stronger effect = lower value",0.857 (active)
same,normalized growth,"S. cerevisiae deletion strains, locus YMR223W, strain ubp8, stronger effect = lower value",0.465 (active)
same,normalized growth,"S. cerevisiae deletion strains, locus YMR263W, strain SAP30, stronger effect = lower value",0.763 (active)
same,normalized growth,"S. cerevisiae deletion strains, locus YMR307W, strain GAS1, stronger effect = lower value",0.129 (active)
same,normalized growth,"S. cerevisiae deletion strains, locus YNL067W, strain RPL9B, stronger effect = lower value",0.629 (active)
same,normalized growth,"S. cerevisiae deletion strains, locus YNL128W, strain TEP1, stronger effect = lower value",0.377 (active)
same,normalized growth,"S. cerevisiae deletion strains, locus YNL153C, strain GIM3, stronger effect = lower value",0.31 (active)
same,normalized growth,"S. cerevisiae deletion strains, locus YNL233W, strain BNI4, stronger effect = lower value",0.2 (active)
same,normalized growth,"S. cerevisiae deletion strains, locus YNL250W, strain rad50, stronger effect = lower value",0.262 (active)
same,normalized growth,"S. cerevisiae deletion strains, locus YNL271C, strain bni1, stronger effect = lower value",0.119 (active)
same,normalized growth,"S. cerevisiae deletion strains, locus YNL298W, strain CLA4, stronger effect = lower value",0.111 (active)
same,normalized growth,"S. cerevisiae deletion strains, locus YNL307C, strain MCK1, stronger effect = lower value",0.229 (active)
same,normalized growth,"S. cerevisiae deletion strains, locus YNL322C, strain KRE1, stronger effect = lower value",0.262 (active)
same,normalized growth,"S. cerevisiae deletion strains, locus YNR052C, strain pop2, stronger effect = lower value",0.241 (active)
same,normalized growth,"S. cerevisiae deletion strains, locus YOL006C, strain TOP1, stronger effect = lower value",0.107 (active)
same,normalized growth,"S. cerevisiae deletion strains, locus YOL012C, strain htz1",0.22
same,normalized growth,"S. cerevisiae deletion strains, locus YOL147C, strain pex11, stronger effect = lower value",0.338 (active)
same,normalized growth,"S. cerevisiae deletion strains, locus YOR061W, strain CKA2, stronger effect = lower value",0.0978 (active)
same,normalized growth,"S. cerevisiae deletion strains, locus YOR069W, strain VPS5, stronger effect = lower value",0.14 (active)
same,normalized growth,"S. cerevisiae deletion strains, locus YOR136W, strain idh2, stronger effect = lower value",0.248 (active)
same,normalized growth,"S. cerevisiae deletion strains, locus YOR144C, strain elg1, stronger effect = lower value",0.425 (active)
same,normalized growth,"S. cerevisiae deletion strains, locus YOR184W, strain ser1, stronger effect = lower value",0.335 (active)
same,normalized growth,"S. cerevisiae deletion strains, locus YOR316C, strain cot1, stronger effect = lower value",0.377 (active)
same,normalized growth,"S. cerevisiae deletion strains, locus YPL055C, strain LGE1, stronger effect = lower value",0.174 (active)
same,normalized growth,"S. cerevisiae deletion strains, locus YPL241C, strain CIN2, stronger effect = lower value",0.648 (active)
same,normalized growth,"S. cerevisiae deletion strains, locus YPR119W, strain clb2, stronger effect = lower value",0.623 (active)
same,normalized growth,"S. cerevisiae deletion strains, locus YPR141C, strain kar3, stronger effect = lower value",0.383 (active)
same,normalized growth,"S. cerevisiae deletion strains, locus YPR163C, strain tif3, stronger effect = lower value",0.134 (active)
same,normalized growth,"S. cerevisiae deletion strains, locus YPR167C, strain met16, stronger effect = lower value",0.427 (active)
same,normalized growth,"S. cerevisiae deletion strains, strain wtn01, stronger effect = lower value",0.245 (active)
same,normalized growth,"S. cerevisiae strains, strain wild type, stronger effect = lower value",0.27 (active)
